# Laboratory results: the antibiotic and cytotoxicity screens of Wong et al. (2023)
# Among all 39,000 compounds or so, about 3,300 (8.5%) were called active. What follows is part of a selection rich in actives, with near analogues and random picks from the rest.
# Test system: HepG2
# Assay: cytotoxicity call (relative viability < 0.9)
# Settings: 10 µM
row,SMILES,cytotoxicity call
1,NC(Cn1ccc(=O)c(O)c1)C(=O)O (configuration not stated),active
2,C[C@@H]1CCCCO[C@@H](CN(C)Cc2ccc(Cl)c(Cl)c2)[C@@H](C)CN([C@H](C)CO)C(=O)c2cc(NC(=O)Nc3ccccc3)ccc2O1,inactive
3,O=C(O)/C=C\C(=O)NCc1ccccc1,inactive
4,C[C@H](CO)N1C[C@H](C)[C@@H](CN(C)S(=O)(=O)c2cn(C)cn2)Oc2cc(Br)ccc2S1(=O)=O,inactive
5,COc1ccccc1S(=O)(=O)N(C)C[C@H]1OCc2cnnn2CCCC(=O)N([C@@H](C)CO)C[C@@H]1C,inactive
6,C[C@@H]1CN([C@H](C)CO)C(=O)c2cc(NS(=O)(=O)c3cn(C)cn3)ccc2O[C@H]1CN(C)CC1CCCCC1,inactive
7,COc1ccc(NC(=O)Nc2cccc3c2O[C@@H](CN(C)Cc2ccc(C(=O)Nc4ccccc4N)cc2)[C@@H](C)CN([C@H](C)CO)C3=O)cc1,inactive
8,OCCN1CCN(c2ncnc3c2ncn3[C@H]2CN(Cc3ccccc3)C[C@@H](CO)O2)CC1,inactive
9,C[C@@H]1CCCCO[C@@H](CN(C)CC2CCCCC2)[C@@H](C)CN([C@H](C)CO)C(=O)c2cc(NC(=O)Nc3ccccc3)ccc2O1,active
10,Cc1ccc(S(=O)(=O)Nc2ccc3c(c2)C(=O)N([C@@H](C)CO)C[C@H](C)[C@@H](CN(C)C(=O)Nc2cccc4ccccc24)OCCCC[C@@H](C)O3)cc1,inactive
11,C[C@H]1CCCCO[C@@H](CN(C)C(=O)Nc2cccc3ccccc23)[C@@H](C)CN([C@@H](C)CO)C(=O)c2cc(NC(=O)Cc3ccccc3)ccc2O1,active
12,COc1ccccc1CNC(=O)C[C@@H]1CC[C@@H]2[C@H](COC[C@@H](O)CN2C(=O)Nc2ccc(F)cc2)O1,inactive
13,CC(C)C[C@@H]1NC(=O)[C@@H]2C[C@H](C(=O)NCCCCCNC(=O)CS)[C@H](c3ccc(O)cc3)N2C1=O,inactive
14,N[C@H]1CCCN(Cc2cccc(O)c2)C1,inactive
15,COc1ccc(NC(=O)N(C)C[C@@H]2Oc3ccc(NC(=O)CCCCCC(=O)Nc4ccccc4N)cc3C(=O)N([C@H](C)CO)C[C@H]2C)cc1,inactive
16,C[C@@H]1CN([C@H](C)CO)C(=O)c2cc(NC(=O)Nc3ccccc3)ccc2O[C@@H](C)CCCCO[C@@H]1CN(C)Cc1ccc(Cl)c(Cl)c1,active
17,Cc1ccc(S(=O)(=O)N(C)C[C@H]2Oc3ccc(NC(=O)NC(C)C)cc3C(=O)N([C@@H](C)CO)C[C@@H]2C)cc1,inactive
18,COc1ccc2c3c(n(c2c1)C)[C@@H](CO)N(C[C@]13CCN(CC1)C(=O)c1cnccn1)C(=O)c1cnccn1,inactive
19,COc1ccc(NC(=O)N(C)C[C@H]2Oc3c(NC(=O)Nc4ccc(C(F)(F)F)cc4)cccc3C(=O)N([C@@H](C)CO)C[C@H]2C)cc1,active
20,CCS(=O)(=O)N1C[C@]2(CN(Cc3ccc4c(c3)OCO4)[C@H](CO)c3c2c2ccc(cc2n3C)OC)C1,inactive
21,COCC#Cc1ccc2c(c1)O[C@H](CN(C)C(=O)COC)[C@H](C)CN([C@@H](C)CO)S2(=O)=O,inactive

row,SMILES,cytotoxicity call
1,CC(=O)O[C@@H]1[C@H](OC(C)=O)N(C(C)=O)C(=O)N1C(C)=O,inactive
2,C[C@@H]1CCCCO[C@@H](CN(C)Cc2ccccc2)[C@H](C)CN([C@H](C)CO)C(=O)c2cc(NC(=O)c3ccccc3)ccc2O1,inactive
3,C[C@H]1CN([C@@H](C)CO)C(=O)c2cc(NC(=O)c3ccncc3)ccc2O[C@@H]1CN(C)Cc1ccc(Oc2ccccc2)cc1,inactive
4,Cn1cccc1C(=O)NCc1cn2c(n1)CN(S(C)(=O)=O)CC2,inactive
5,C[C@@H]1CC[C@@]2(OC1)O[C@H]1C[C@H]3[C@H]4C[C@@H](O)[C@H]5C[C@@H](O[C@@H]6O[C@H](CO)[C@H](O[C@@H]7O[C@H](CO)[C@@H](O)[C@H](O[C@@H]8OC[C@@H](O)[C@H](O)[C@H]8O)[C@H]7O[C@@H]7O[C@H](CO)[C@@H](O[C@@H]8O[C@H](CO)[C@@H](O)[C@H](O)[C@H]8O)[C@H](O)[C@H]7O)[C@H](O)[C@H]6O)[C@H](O)C[C@]5(C)[C@@H]4CC[C@]3(C)[C@H]1[C@@H]2C,active
6,CCS(=O)(=O)N1CC[C@]2(CC1)CN([C@H](CO)c1[nH]c3cc(ccc3c12)OC)C(=O)c1ccc(cc1)F,inactive
7,Fc1ccccc1-c1nc2ccn(Cc3ccc(-c4ccc(C(F)(F)F)cc4C(F)(F)F)nn3)cc-2n1,active
8,C[C@H]1CN([C@@H](C)CO)C(=O)Cc2cc(NC(=O)Nc3cccc4ccccc34)ccc2O[C@@H]1CN(C)Cc1ccc(Cl)c(Cl)c1,inactive
9,C[C@@H]1CCCCO[C@@H](CN(C)S(=O)(=O)c2cccs2)[C@@H](C)CN([C@@H](C)CO)C(=O)c2cc(NC(=O)NC3CCCCC3)ccc2O1,inactive
10,CN1CCN(C(=O)C[C@H]2C=C[C@@H](NC(=O)Cc3ccccn3)[C@@H](CO)O2)CC1,inactive
11,C[C@@H]1CCCCO[C@H](CN(C)S(=O)(=O)c2cccs2)[C@H](C)CN([C@H](C)CO)C(=O)c2cc(NC(=O)Nc3ccc(F)cc3)ccc2O1,active
12,C[C@H](CO)N1C[C@H](C)[C@@H](CN(C)C(=O)Nc2cccc(Cl)c2Cl)OCc2ccccc2-c2ccccc2C1=O,inactive
13,COc1ccc(CN(C)C[C@H]2Oc3c(NS(C)(=O)=O)cccc3C(=O)N([C@@H](C)CO)C[C@H]2C)cc1,inactive
14,C[C@H]1CN([C@@H](C)CO)C(=O)Cc2cc(NC(=O)Cc3cn(C)c4ccccc34)ccc2O[C@@H]1CN(C)C(=O)Nc1ccc(C(F)(F)F)cc1,inactive
15,COc1ccc(CCC(=O)c2c(O)cc(O[C@@H]3O[C@H](CO)[C@@H](O)[C@H](O)[C@H]3O[C@@H]3O[C@@H](C)[C@H](O)[C@@H](O)[C@H]3O)cc2O)cc1O,inactive
16,COCC#Cc1cnc2c(c1)C(=O)N([C@H](C)CO)C[C@H](C)[C@H](CN(C)C(=O)c1cnccn1)O2,active
17,CCc1c(C(=O)OC)nnc2cc(C)nn12,inactive
18,C[C@@H]1CN([C@@H](C)CO)C(=O)c2cc(N(C)C)ccc2O[C@H]1CN(C)S(=O)(=O)c1ccc(Cl)cc1,inactive
19,NC[C@@H](O)C1CCCCC1,inactive
20,C[C@@H]1CCCCO[C@H](CN(C)S(C)(=O)=O)[C@@H](C)CN([C@H](C)CO)C(=O)c2cc(NS(=O)(=O)c3ccccc3)ccc2O1,inactive
21,NCCC[C@H](NC(=O)[C@@H]1CCCN1C(=O)[C@@H]1CSSC[C@H](N)C(=O)N[C@@H](Cc2ccc(O)cc2)C(=O)N[C@@H](Cc2ccccc2)C(=O)N[C@@H](CCC(N)=O)C(=O)N[C@@H](CC(N)=O)C(=O)N1)C(=O)NCC(N)=O,active

row,SMILES,cytotoxicity call
1,COc1cc(OC)c2c(c1Cl)OC1(C2=O)C(O)=CC(=O)CC1C (configuration not stated),inactive
2,O=C1CCC(C(=O)O)CC1,inactive
3,C[C@H](CO)N1C[C@H](C)[C@H](CN(C)Cc2ccc(Oc3ccccc3)cc2)Oc2ccc(NC(=O)CCCCCC(=O)Nc3ccccc3N)cc2CC1=O,inactive
4,C[C@@H]1CCCCO[C@@H](CN(C)S(=O)(=O)c2ccc(Cl)cc2)[C@@H](C)CN([C@H](C)CO)C(=O)c2cc(NS(=O)(=O)c3ccc(Cl)cc3)ccc2O1,inactive
5,CO[C@@H](C(=O)N(C)C[C@@H]1OCc2ccccc2-c2c(n(C)c3ccccc23)C(=O)N([C@H](C)CO)C[C@@H]1C)c1ccccc1,inactive
6,C[C@H](CO)N1C[C@H](C)[C@H](CN(C)C(=O)Nc2ccc(C(F)(F)F)cc2)OCCCC[C@H](C)Oc2ccc(NS(=O)(=O)c3ccccc3)cc2C1=O,inactive
7,NCc1cnc2ccccc2c1,inactive
8,NC[C@@H]1O[C@H](C23CC4CC(CC(C4)C2)C3)Cc2c1ccc(O)c2O,inactive
9,COc1cc(C=CC(=O)O)cc(OC)c1OC,inactive
10,COc1ccc(C#Cc2ccc3c(c2)[C@@]2(C(=O)N3C(=O)N[C@@H](C)c3ccccc3)[C@H](c3ccc(OCCO)cc3)N3[C@H](c4ccccc4)[C@H](c4ccccc4)OC(=O)[C@H]3[C@@H]2C(=O)O)cc1,active
11,C[C@@H]1CCCCO[C@@H](CN(C)Cc2ccc(C(F)(F)F)cc2)[C@H](C)CN([C@H](C)CO)C(=O)c2cc(NC(=O)c3ccccc3)ccc2O1,inactive
12,COc1ccc([Si](C)(C)[C@H]2[C@H](CCn3cc([C@H](O)c4ccccc4)nn3)O[C@@]3(C(=O)N(Cc4ccc(N5C(=O)c6cccc7cccc5c67)cc4)c4ccccc43)[C@@H]2C)cc1,inactive
13,Cc1noc(C)c1NC(=O)N(C)C[C@@H]1Oc2ccc(NC(=O)Nc3ccc(C(F)(F)F)cc3)cc2CC(=O)N([C@H](C)CO)C[C@@H]1C,inactive
14,COc1ccc(NC(=O)Nc2ccc3c(c2)C(=O)N([C@@H](C)CO)C[C@H](C)[C@@H](CN(C)Cc2ccccc2)OCCCC[C@H](C)O3)cc1,inactive
15,C[C@@H]1CN([C@H](C)CO)C(=O)c2cc(-c3cccc(C(=O)N(C)C)c3)cnc2O[C@H]1CN(C)S(=O)(=O)c1ccc(F)cc1,inactive
16,C[C@H]1CN([C@@H](C)CO)C(=O)c2ccccc2-c2ccccc2CO[C@H]1CN(C)C(=O)c1cc(Cl)cc(Cl)c1,inactive
17,COc1ccc(cc1)NC(=O)N1CC[C@]2(CC1)CN([C@@H](CO)c1[nH]c3cc(ccc3c12)OC)C(=O)CN1CCOCC1,inactive
18,COc1ccc(CN(C)C[C@H]2Oc3ccc(NC(=O)Cn4cnnn4)cc3CC(=O)N([C@H](C)CO)C[C@H]2C)cc1,inactive
19,C[C@H]1CN([C@@H](C)CO)C(=O)c2cc(NC(=O)Cn3cnnn3)ccc2O[C@H]1CN(C)S(=O)(=O)c1ccc(Cl)cc1,inactive
